Measured values taken from PubChem BioAssay AID1159580 (chemical genetic matrix, 2015).
The campaign covered roughly 5,500 compounds. About 2,000 (36%) were called active. Roughly 18% stayed inconclusive and do not appear here. No stated cut-off is given here; in the data, active means normalized growth mostly below about 0.91 (no sharp cut-off); inconclusive means no clear call, values can overlap the other calls; inactive means mostly above about 0.92. The list shows a part of the results.

Experiment: chemical genetic growth profiling, strain panel (AID 1159580);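 further: tested at 20 µM; growth read once vehicle control cultures reached saturation at 30 °C; 1 = growth at the plate median or of vehicle wells; lower values mean less growth of the strain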
Settings: growth OD
[1] = S. cerevisiae deletion strains, locus YBR229C, strain ROT2, active compounds read low
[2] = S. cerevisiae deletion strains, locus YDL101C, strain DUN1, active compounds read low
[3] = S. cerevisiae deletion strains, locus YDR150W, strain NUM1, active compounds read low
[4] = S. cerevisiae deletion strains, locus YEL061C, strain CIN8, active compounds read low
[5] = S. cerevisiae deletion strains, locus YHR030C, strain SLT2, active compounds read low
[6] = S. cerevisiae deletion strains, locus YHR087W, strain rtc3, active compounds read low
[7] = S. cerevisiae deletion strains, locus YJR043C, strain POL32, active compounds read low
[8] = S. cerevisiae deletion strains, locus YJR075W, strain HOC1, active compounds read low
[9] = S. cerevisiae deletion strains, locus YLR039C, strain RIC1, active compounds read low
[10] = S. cerevisiae deletion strains, locus YLR058C, strain SHM2 (second series), active compounds read low
[11] = S. cerevisiae deletion strains, locus YLR085C, strain ARP6, active compounds read low
[12] = S. cerevisiae deletion strains, locus YLR262C, strain YPT6, active compounds read low
[13] = S. cerevisiae deletion strains, locus YML094W, strain GIM5, active compounds read low
[14] = S. cerevisiae deletion strains, locus YMR219W, strain ESC1, active compounds read low
[15] = S. cerevisiae deletion strains, locus YMR263W, strain SAP30, active compounds read low
[16] = S. cerevisiae deletion strains, locus YMR307W, strain GAS1, active compounds read low
[17] = S. cerevisiae deletion strains, locus YNL153C, strain GIM3, active compounds read low
[18] = S. cerevisiae deletion strains, locus YNL298W, strain CLA4 (second series), active compounds read low
[19] = S. cerevisiae deletion strains, locus YNL322C, strain KRE1, active compounds read low
[20] = S. cerevisiae deletion strains, locus YNR030W, strain Alg12, active compounds read low
[21] = S. cerevisiae deletion strains, locus YPL055C, strain LGE1, active compounds read low
[22] = S. cerevisiae deletion strains, locus YPL241C, strain CIN2, active compounds read low
[23] = S. cerevisiae deletion strains, locus YPR135W, strain CTF4, active compounds read low
[24] = S. cerevisiae strains, strain wild type, active compounds read low

Measured: normalized growth

O=c1[nH]cnc2ccc(Br)cc12
inactive: [1] 1.01 | [2] 0.98 | S. cerevisiae deletion strains, locus YDL134C, strain PPH21, active compounds read low 1.01 | [3] 0.918 | [4] 0.998 | S. cerevisiae deletion strains, locus YGR078C, strain PAC10, active compounds read low 1 | [5] 0.994 | [6] 1.01 | S. cerevisiae deletion strains, locus YJL187C, strain SWE1, active compounds read low 1.01 | [7] 1.02 | [8] 1.01 | S. cerevisiae deletion strains, locus YKL190W, strain CNB1, active compounds read low 1.01 | [9] 1.02 | [10] 1.01 | [11] 1.01 | [12] 1.01 | [13] 0.98 | [14] 1.01 | [15] 0.949 | [16] 1.02 | [17] 1 | [18] 1.04 | [19] 1.01 | [20] 1.01 | [21] 0.921 | [22] 1.01 | [23] 0.97 | [24] 1

O=c1[nH]c(-c2cc(Br)cs2)nc2ccc(Cl)cc12
active: [14] 1.13 [resistant]
inactive: S. cerevisiae deletion strains, locus YAL013W, strain DEP1, active compounds read low 1.01 | [1] 1.01 | [2] 1 | [3] 0.938 | [4] 1.01 | [5] 1.03 | [6] 1.04 | [7] 1.01 | [8] 1.06 | [9] 1.1 | [10] 1 | [11] 1.06 | [12] 1.07 | [13] 1.04 | [15] 0.954 | [16] 1.06 | [17] 1.04 | [18] 1.04 | [19] 1.01 | [20] 1.04 | [21] 0.896 | [22] 0.999 | [23] 1.07 | [24] 1.02

O=C(NC(Cc1cc(=O)[nH]c2ccccc12)C(=O)O)c1ccc(Cl)cc1 (centres undefined)
inactive: S. cerevisiae deletion strains, locus YAL021C, strain ccr4, active compounds read low 1.01 | S. cerevisiae deletion strains, locus YAL026C, strain drs2, active compounds read low 1 | S. cerevisiae deletion strains, locus YAL030W, strain snc1, active compounds read low 1 | S. cerevisiae deletion strains, locus YBL061C, strain skt5, active compounds read low 1 | S. cerevisiae deletion strains, locus YBR009C, strain hhf1, active compounds read low 1.01 | S. cerevisiae deletion strains, locus YBR023C, strain chs3, active compounds read low 1.01 | S. cerevisiae deletion strains, locus YBR171W, strain sec66, active compounds read low 0.992 | S. cerevisiae deletion strains, locus YBR231C, strain swc5, active compounds read low 0.994 | S. cerevisiae deletion strains, locus YBR279W, strain paf1, active compounds read low 0.997 | S. cerevisiae deletion strains, locus YCL011C, strain gbp2, active compounds read low 1 | S. cerevisiae deletion strains, locus YCL016C, strain dcc1, active compounds read low 0.994 | S. cerevisiae deletion strains, locus YCL061C, strain MRC1, active compounds read low 0.994 | S. cerevisiae deletion strains, locus YCL069W, strain vba3, active compounds read low 1 | S. cerevisiae deletion strains, locus YCR088W, strain abp1, active compounds read low 0.994 | S. cerevisiae deletion strains, locus YDL005C, strain med2, active compounds read low 1 | S. cerevisiae deletion strains, locus YDL040C, strain nat1, active compounds read low 1 | S. cerevisiae deletion strains, locus YDR001C, strain nth1, active compounds read low 0.997 | S. cerevisiae deletion strains, locus YDR069C, strain doa4, active compounds read low 1 | S. cerevisiae deletion strains, locus YDR137W, strain rgp1, active compounds read low 0.969 | S. cerevisiae deletion strains, locus YDR159W, strain sac3, active compounds read low 1.01 | S. cerevisiae deletion strains, locus YDR195W, strain ref2 0.972 | S. cerevisiae deletion strains, locus YDR297W, strain sur2, active compounds read low 1.01 | S. cerevisiae deletion strains, locus YDR334W, strain swr1, active compounds read low 1.02 | S. cerevisiae deletion strains, locus YDR335W, strain msn5, active compounds read low 1 | S. cerevisiae deletion strains, locus YDR392W, strain spt3, active compounds read low 1.03 | S. cerevisiae deletion strains, locus YEL003W, strain gim4, active compounds read low 0.998 | S. cerevisiae deletion strains, locus YEL037C, strain rad23, active compounds read low 0.982 | S. cerevisiae deletion strains, locus YEL061C, strain CIN8 (second series), active compounds read low 1 | S. cerevisiae deletion strains, locus YER015W, strain faa2, active compounds read low 1.01 | S. cerevisiae deletion strains, locus YER016W, strain bim1, active compounds read low 1 | S. cerevisiae deletion strains, locus YER111C, strain swi4, active compounds read low 0.999 | S. cerevisiae deletion strains, locus YER155C, strain BEM2 (second series), active compounds read low 1 | S. cerevisiae deletion strains, locus YFR010W, strain ubp6, active compounds read low 0.995 | S. cerevisiae deletion strains, locus YGL167C, strain pmr1, active compounds read low 1.01 | S. cerevisiae deletion strains, locus YGL173C, strain kem1, active compounds read low 1.01 | S. cerevisiae deletion strains, locus YGL227W, strain vid30, active compounds read low 1 | S. cerevisiae deletion strains, locus YGL240W, strain doc1, active compounds read low 0.998 | S. cerevisiae deletion strains, locus YGL253W, strain hxk2, active compounds read low 1 | S. cerevisiae deletion strains, locus YHR013C, strain ard1, active compounds read low 1 | S. cerevisiae deletion strains, locus YHR027C, strain rpn1, active compounds read low 0.996 | [5] 0.993 | S. cerevisiae deletion strains, locus YHR079C, strain IRE1, active compounds read low 0.99 | S. cerevisiae deletion strains, locus YHR142W, strain chs7, active compounds read low 0.986 | S. cerevisiae deletion strains, locus YJL092W, strain hpr5, active compounds read low 0.998 | S. cerevisiae deletion strains, locus YJL095W, strain BCK1 (second series), active compounds read low 0.997 | S. cerevisiae deletion strains, locus YJL095W, strain BCK1, active compounds read low 0.988 | S. cerevisiae deletion strains, locus YJL115W, strain asf1, active compounds read low 1 | S. cerevisiae deletion strains, locus YJL129C, strain trk1, active compounds read low 1 | S. cerevisiae deletion strains, locus YJL154C, strain vps35, active compounds read low 1 | S. cerevisiae deletion strains, locus YJL164C, strain tpk1, active compounds read low 1 | S. cerevisiae deletion strains, locus YJL166W, strain qcr8, active compounds read low 0.995 | S. cerevisiae deletion strains, locus YJR066W, strain TOR1, active compounds read low 0.913 | S. cerevisiae deletion strains, locus YKL160W, strain elf1, active compounds read low 0.998 | S. cerevisiae deletion strains, locus YKR026C, strain gcn3, active compounds read low 0.994 | S. cerevisiae deletion strains, locus YKR091W, strain srl3, active compounds read low 1 | S. cerevisiae deletion strains, locus YLL001W, strain dnm1, active compounds read low 0.997 | S. cerevisiae deletion strains, locus YLL026W, active compounds read low 1 | S. cerevisiae deletion strains, locus YLL041C, strain sdh2, active compounds read low 0.997 | S. cerevisiae deletion strains, locus YLR027C, strain aat2, active compounds read low 0.994 | S. cerevisiae deletion strains, locus YLR113W, strain HOG1, active compounds read low 0.995 | S. cerevisiae deletion strains, locus YLR221C, strain rsa3, active compounds read low 0.999 | S. cerevisiae deletion strains, locus YLR258W, strain gsy2, active compounds read low 1 | S. cerevisiae deletion strains, locus YLR262C, strain YPT6 (second series), active compounds read low 1 | S. cerevisiae deletion strains, locus YLR320W, strain mms22, active compounds read low 0.996 | S. cerevisiae deletion strains, locus YLR342W, strain FKS1, active compounds read low 0.991 | S. cerevisiae deletion strains, locus YLR357W, strain rsc2, active compounds read low 0.993 | S. cerevisiae deletion strains, locus YLR370C, strain arc18, active compounds read low 1 | S. cerevisiae deletion strains, locus YLR384C, strain iki3, active compounds read low 0.998 | S. cerevisiae deletion strains, locus YML120C, strain ndi1, active compounds read low 1 | S. cerevisiae deletion strains, locus YMR058W, strain fet3, active compounds read low 1.01 | S. cerevisiae deletion strains, locus YMR125W, strain sto1, active compounds read low 1.01 | S. cerevisiae deletion strains, locus YMR129W, active compounds read low 0.983 | S. cerevisiae deletion strains, locus YMR205C, strain PFK2, active compounds read low 0.997 | S. cerevisiae deletion strains, locus YMR231W, strain pep5, active compounds read low 1.01 | S. cerevisiae deletion strains, locus YNL071W, strain lat1, active compounds read low 1.01 | S. cerevisiae deletion strains, locus YNL183C, strain NPR1, active compounds read low 0.934 | S. cerevisiae deletion strains, locus YNL209W, strain ssb2, active compounds read low 1 | S. cerevisiae deletion strains, locus YNL248C, strain rpa49, active compounds read low 0.994 | S. cerevisiae deletion strains, locus YNL322C, strain KRE1 (second series), active compounds read low 0.992 | S. cerevisiae deletion strains, locus YNR049C, strain mso1, active compounds read low 0.986 | S. cerevisiae deletion strains, locus YOR001W, strain rrp6, active compounds read low 0.988 | S. cerevisiae deletion strains, locus YOR070C, strain gyp1, active compounds read low 1.01 | S. cerevisiae deletion strains, locus YOR080W, strain dia2, active compounds read low 0.998 | S. cerevisiae deletion strains, locus YOR083W, strain WHI5, active compounds read low 1 | S. cerevisiae deletion strains, locus YOR106W, strain vam3, active compounds read low 0.993 | S. cerevisiae deletion strains, locus YOR231W, strain MKK1, active compounds read low 0.988 | S. cerevisiae deletion strains, locus YOR265W, strain rbl2, active compounds read low 1 | S. cerevisiae deletion strains, locus YOR270C, strain vph1, active compounds read low 1.03 | S. cerevisiae deletion strains, locus YOR290C, strain snf2, active compounds read low 1.01 | S. cerevisiae deletion strains, locus YPL051W, strain arl3, active compounds read low 1.01 | S. cerevisiae deletion strains, locus YPL078C, strain atp4, active compounds read low 0.999 | S. cerevisiae deletion strains, locus YPL106C, strain sse1, active compounds read low 1.01 | S. cerevisiae deletion strains, locus YPL240C, strain hsp82, active compounds read low 0.982 | S. cerevisiae deletion strains, locus YPL256C, strain CLN2, active compounds read low 1.01

Brc1c(NC2=NCCN2)ccc2nccnc12
inactive: S. cerevisiae deletion strains, locus YAL040C, strain CLN3, active compounds read low 1.01 | S. cerevisiae deletion strains, locus YCL061C, strain MRC1 (second series), active compounds read low 1 | S. cerevisiae deletion strains, locus YDR363W, strain ESC2, active compounds read low 1 | S. cerevisiae deletion strains, locus YER002W, strain NOP16, active compounds read low 1.01 | S. cerevisiae deletion strains, locus YGR229C, strain SMI1, active compounds read low 1.01 | [16] 0.994 | S. cerevisiae deletion strains, locus YNL175C, strain NOP13, active compounds read low 0.989 | S. cerevisiae deletion strains, locus YNL197C, strain WHI3, active compounds read low 0.981 | S. cerevisiae deletion strains, locus YNL224C, strain SQS1, active compounds read low 0.994 | [19] 1 | S. cerevisiae deletion strains, locus YOR083W, strain WHI5 (second series), active compounds read low 1 | [22] 1
